From the supplement of paper PMC13380429

Test system: Vero E6 infected with SARS-CoV-2
Test: inhibition of SARS-CoV-2 cytopathic effect; higher = more antiviral protection, active = above 15
Conditions: 48 h

Measured: inhibition of SARS-CoV-2 cytopathic effect

CO[C@@H]1[C@H](O)[C@@H](CO)O[C@H]1n1cnc2c(NC3CCCCC3)ncnc21
inactive: 1 nM -0.97% | 8.33 nM 1.94% | 100 nM 8.69% | 833.33 nM 1.46% | 10000 nM -0.79%

N=C(N)NCCC[C@@H](N)C(=O)N[C@@H](CCCNC(=N)N)C(=O)N1CCC[C@H]1C(=O)N1C[C@H](O)C[C@H]1C(=O)NCC(=O)N[C@@H](Cc1cccs1)C(=O)N[C@@H](CO)C(=O)N1Cc2ccccc2C[C@@H]1C(=O)N1[C@H](C(=O)N[C@@H](CCCNC(=N)N)C(=O)O)C[C@@H]2CCCC[C@@H]21 [icatibant-acetate]
inactive: 1 nM -2.62% | 8.33 nM -4.61% | 100 nM -4.27% | 833.33 nM 2.14% | 10000 nM 1.26%

Nc1nc(Cl)nc2c1ncn2[C@@H]1O[C@H](CO)[C@@H](O)[C@@H]1F [clofarabine]
inactive: 1 nM 0.13% | 8.33 nM 2.08% | 100 nM 1.42% | 833.33 nM 2.37% | 10000 nM 3.69%

C[C@@H](Oc1ccc(Cl)cc1)c1ccnc2ncnn12
inactive: 1 nM -0.64% | 8.33 nM 0.02% | 100 nM -0.48% | 833.33 nM -2.21% | 10000 nM -3.4%

Cc1[nH]c2ccccc2c1CCNCc1ccc(/C=C/C(=O)NO)cc1 [panobinostat]
inactive: 1 nM -1% | 8.33 nM -0.99% | 100 nM -7.01% | 833.33 nM -13.3% | 10000 nM -14.4%

CCCC(C)C1(CC)C(=O)NC(=S)NC1=O (stereo not given) [thiopental]
inactive: 1 nM -0.77% | 8.33 nM 0.01% | 100 nM 0.2% | 833.33 nM 1.29% | 10000 nM 0.45%

CCn1c(-c2nonc2N)nc2cncc(C(=O)N3CC[C@H](N)C3)c21
inactive: 1 nM 0.81% | 8.33 nM 3.31% | 100 nM 2.3% | 833.33 nM -3.28% | 10000 nM -2.39%

CC(=O)N1CCC[C@H]1C(=O)N[C@@H](Cc1cnc[nH]1)C(=O)N[C@@H](CO)C(=O)N[C@@H](CS)C(=O)N[C@@H](CC(N)=O)C(N)=O
inactive: 1 nM 1.06% | 8.33 nM 0.67% | 100 nM 2.55% | 833.33 nM 2.87% | 10000 nM 3.86%

Oc1ccc2ccccc2c1 [beta-naphthol]
inactive: 1 nM -0.51% | 8.33 nM -1.33% | 100 nM 2.24% | 833.33 nM 5.34% | 10000 nM 2.59%

CN1CCN(C2CCN(C(=O)Nc3cc(Oc4ccc(NC(=O)C5(C(=O)Nc6ccc(F)cc6)CC5)c(F)c4)ccn3)CC2)CC1 [golvatinib]
active: 10000 nM 40.8%
inactive: 1 nM 0.88% | 8.33 nM 0.74% | 100 nM 2.78% | 833.33 nM 5.87%

CN[C@@H](C)[C@H](O)c1ccccc1 [ephedrine]
inactive: 1 nM -1.32% | 8.33 nM -0.23% | 100 nM 1.57% | 833.33 nM 3.01% | 10000 nM -0.52%

O=c1c2ccccc2[se]n1-c1ccccc1 [ebselen]
inactive: 1 nM 0.19% | 8.33 nM 3.3% | 100 nM 2.73% | 833.33 nM 3.17% | 10000 nM -3.01%

Cc1cc([C@@H](C)Nc2ccccc2C(=O)O)c2nc(N3CCOCC3)cc(=O)n2c1
inactive: 1 nM -0.68% | 8.33 nM -0.79% | 100 nM -4.63% | 833.33 nM -7.74% | 10000 nM -2.98%

CCOC(=O)c1c(CSc2ccccc2)n(C)c2cc(Br)c(O)c(CN(C)C)c12 [arbidol]
inactive: 1 nM -1.24% | 8.33 nM 3.62% | 100 nM 2.92% | 833.33 nM 4.8% | 10000 nM 3.91%

CNCCc1ccc(O)c(O)c1 [deoxyepinephrine]
inactive: 1 nM -0.96% | 8.33 nM 2.29% | 100 nM 2.18% | 833.33 nM -0.04% | 10000 nM -0.83%

CCOC(=O)C1=C(C)NC(C)=C(C(=O)OC)C1c1cccc(Cl)c1Cl (stereo not given) [felodipine]
inactive: 1 nM 1.65% | 8.33 nM 3.36% | 100 nM 5.39% | 833.33 nM 4.84% | 10000 nM 1.57%

C[C@@H]1O[C@@H](O[C@H]2[C@H](Oc3cc(O)c(C(=O)CCc4ccc(O)cc4)c(O)c3)O[C@H](CO)[C@@H](O)[C@@H]2O)[C@H](O)[C@H](O)[C@H]1O [naringin-dihydrochalcone]
inactive: 1 nM 0.83% | 8.33 nM 0.35% | 100 nM 0.27% | 833.33 nM 0.83% | 10000 nM 1.4%
